# MITF TRPM1 inh – inhibitors of MITF-driven TRPM1 promoter in melanoma cells | inhibition, % at 12.5 µM | 330,000 tested, 0.83% active | SK-MEL-5 TRPM1 promoter luciferase, 24 h;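 active = mean inhibition across replicates of 60% or more, whatever share of single replicates reaches that level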
# Shn3 inh set2 – reduces Shn3 3'UTR luciferase signal in osteoblasts; 360,000 tested, 0.52% active; Clone20 osteoblast Shn3 3'UTR firefly luciferase, 24 h; inhibition, % at 12.5 µM; AID 588674;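 active = mean inhibition of at least 75% with every replicate also reaching 75%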;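 note: 0% = median of neutral control wells and 100% = pilot-screen positive control compound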
# LMP1 NFkB inh – inhibitors of Epstein-Barr LMP1-induced NF-kappaB reporter. LMP1-induced NF-kappaB luciferase reporter cells, luminescence. inhibition, % at 12.5 µM. 350,000 tested, 0.69% active; in the data active = inhibition above about 41%;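 note: 0% = neutral control wells and 100% = reference inhibitor control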
# Gli-Sufu antag – blocks Gli-Sufu signaling in a luciferase reporter; inhibition, % at 5 µM; Sufu-KO-LIGHT fibroblasts, Gli luciferase reporter luminescence; 340,000 tested, 0.74% active; AID 588413;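 active = inhibition above about 55%, limit read from the data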;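 note: 0% = DMSO-treated cells and 100% = wells with medium but no cells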
# Jurkat NFkB inh – lowers PMA/ionomycin-induced NF-kB signal in Jurkat cells; PMA/ionomycin-induced NF-kB luciferase reporter, luminescence; inhibition, % at 4 µM; 330,000 tested, 0.53% active; AID 435003; in the data active = inhibition above about 50%
# 697 NFkB inh – lowers PMA/ionomycin-induced NF-kB signal in 697 B cells | 330,000 tested, 0.33% active | inhibition, % at 4 µM | AID 435022 | 697 B-cell NF-kB luciferase reporter, 16 h; in the data active = inhibition above about 35%
# Starred values were filed as active, the others as inactive; ? = inconclusive; . = not tested or not shown. Most compounds without a hit are left out; they make up all but 2.3% or so of the library.
SMILES,MITF TRPM1 inh,Shn3 inh set2,LMP1 NFkB inh,Gli-Sufu antag,Jurkat NFkB inh,697 NFkB inh
COc1cccc(CN2CC(C(=O)NCCOc3ccccc3)CCC2=O)c1 (configuration not stated),-13,-20,0,-6,-2,-15
COc1ccc(CNC(=O)CN2C(=O)COc3ccc(S(=O)(=O)N4CCC(C)CC4)cc32)cc1,7,8,2,-1,-16,-5
CCC(=O)Nc1sc(Cc2ccccc2)c(C)c1C(N)=O,6,2,-9,-1,-8,-1
COc1ccc(N2C(=O)c3ccccc3NC2(C)C)cc1,-53,-29,42*,-54,-85,-54
Nc1nsnc1C(=O)NCCO,-4,-9,0,-3,10,1
Cc1ccc(C)c(CN2C(=O)c3ccccc3S(=O)(=O)c3ccc(C(=O)N4CCN(C)CC4)cc32)c1,12,5,5,3,-6,0
CCN1CCN(c2cc(C)c3cc(NC(=S)N4CCN(c5ccc(F)cc5)CC4)ccc3n2)CC1,85*,6,-9,11,-1,15
Cc1ccc(NC(=O)CCc2c(C)[nH]c(=O)c(C#N)c2C)cc1,-1,-1,-3,-19,9,13
C#CCOCCOCCOCCNc1nc(N2CCN(C(=O)CCCCCCCCCCNC(=O)[C@H]([C@@H](C)CC)n3cc(CCCCN=C(N)N)nn3)CC2)nc(N2CCN(C(=O)CCCCCCCCCCNC(=O)[C@H](CO)n3cc(CCCCCN)nn3)CC2)n1,85*,29,3,11,-7,-20
c1ccc(-n2nnnc2Sc2ncnc3sc4c(c23)CCCC4)cc1,63*,?,-10,39,10,-74
CCc1nnc(NC(=O)c2nc(S(=O)(=O)Cc3cccc(C)c3)ncc2Cl)s1,76*,97*,66*,37,7,-123
CCCCOC(=O)c1ccc(NC(=O)C2CCCO2)cc1 (configuration not stated),-28,-60,-36,-21,-33,-29
CCc1nc(SCC(=O)Nc2c(C)n(C)n(-c3ccccc3)c2=O)n[nH]1,-8,-13,5,5,12,6
c1ccc(-c2nc(-c3ccccn3)no2)cc1,53,16,41*,13,3,-71
CNc1cccnc1C=NNC(N)=S,47,94*,67*,84*,.,.
Oc1ccc(N=Nc2ccccc2)o1,9,94*,-1,3,30,-2
N#CC(C#N)c1ccnc2ccccc12,.,-16,43*,.,.,.
Cc1ccc(C)c(S(=O)(=O)Nc2cc(SCC(=O)O)c(O)c3ccccc23)c1,67*,56,1,9,.,.
C=C(CN(C)C)C(=O)c1ccc(OC2OC(COC(C)=O)C(OC(C)=O)C(OC(C)=O)C2OC(C)=O)cc1 (configuration not stated),115*,98*,-6,51,.,.
COc1cccc(NC(=O)C(C)OC(=O)CCCNC(=O)c2ccc(Cl)cc2)c1 (configuration not stated),-17,1,-2,-5,-4,12
Cc1ccc(S(=O)(=O)N2CCN(c3ncccn3)CC2)cc1C,9,15,-6,-14,.,.
c1csc(C2=Nn3c(nnc3-c3ccncc3)SC2)c1,-13,24,-1,15,40,1
CC(=O)Nc1ccc(NC(=O)C(F)(F)F)cc1,2,-12,2,-3,5,0
C/C(CC(=O)Nc1ccc2c(c1)OCCO2)=N\NC(=O)COc1ccc(C)cc1,-5,-12,2,-25,-4,12
Cc1ccc(-n2c(O)c(C=Nc3ccc4c(c3)OCO4)c3ccccc3c2=O)cc1C,4,42,2,-3,-3,1
COc1ccc(OC)c(Nc2nc(N)c([N+](=O)[O-])c(NC3CCCCC3)n2)c1,.,29,-3,7,2,5
CCOC(=O)C(=O)NCC(c1cccs1)S(=O)(=O)c1ccc(C)cc1 (configuration not stated),-8,0,6,0,8,-24
CCn1c2ccccc2c2cc(/C=C(/C#N)C(N)=S)ccc21,-1,-10,85*,-1,.,.
CCCC[n+]1ccn(C2=C([O-])c3ccccc3C(=O)/C2=N\S(=O)(=O)c2ccc(Br)cc2)c1,94*,45,8,24,18,16
CC1=NN(C(N)=S)C(=O)C1N=Nc1cccc(C(=O)O)c1 (configuration not stated),19,15,49*,14,22,17

# Screening results deposited in PubChem by several laboratories.
